Measured values taken from PubChem BioAssay AID1159580 (chemical genetic matrix, 2015).
“And” between values parts separate entries of the source, which are not always exact repeats. Identical values can stand only once. Screen size: about 5,500 compounds; about 2,000 (36%) were called active. About 18% were inconclusive and are not listed. No stated cut-off is given here; in the data, active means normalized growth mostly below about 0.91 (no sharp cut-off); inconclusive means no clear call, values can overlap the other calls; inactive means mostly above about 0.92. Some of the results follow.

Experiment: chemical genetic growth profiling, strain panel (AID 1159580);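 further: tested at 20 µM; growth read once vehicle control cultures reached saturation at 30 °C; 1 = growth at the plate median or of vehicle wells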
Conditions: growth OD
[1] = S. cerevisiae deletion strains, locus YBR229C, strain ROT2, stronger effect = lower value
[2] = S. cerevisiae deletion strains, locus YCL061C, strain MRC1, stronger effect = lower value
[3] = S. cerevisiae deletion strains, locus YDL101C, strain DUN1, stronger effect = lower value
[4] = S. cerevisiae deletion strains, locus YDL134C, strain PPH21, stronger effect = lower value
[5] = S. cerevisiae deletion strains, locus YDR150W, strain NUM1, stronger effect = lower value
[6] = S. cerevisiae deletion strains, locus YEL061C, strain CIN8, stronger effect = lower value
[7] = S. cerevisiae deletion strains, locus YGR078C, strain PAC10, stronger effect = lower value
[8] = S. cerevisiae deletion strains, locus YHR030C, strain SLT2, stronger effect = lower value
[9] = S. cerevisiae deletion strains, locus YHR087W, strain rtc3, stronger effect = lower value
[10] = S. cerevisiae deletion strains, locus YJR043C, strain POL32, stronger effect = lower value
[11] = S. cerevisiae deletion strains, locus YJR075W, strain HOC1, stronger effect = lower value
[12] = S. cerevisiae deletion strains, locus YLR039C, strain RIC1, stronger effect = lower value
[13] = S. cerevisiae deletion strains, locus YLR058C, strain SHM2 (second series), stronger effect = lower value
[14] = S. cerevisiae deletion strains, locus YLR085C, strain ARP6, stronger effect = lower value
[15] = S. cerevisiae deletion strains, locus YLR262C, strain YPT6, stronger effect = lower value
[16] = S. cerevisiae deletion strains, locus YML094W, strain GIM5, stronger effect = lower value
[17] = S. cerevisiae deletion strains, locus YMR219W, strain ESC1, stronger effect = lower value
[18] = S. cerevisiae deletion strains, locus YMR263W, strain SAP30, stronger effect = lower value
[19] = S. cerevisiae deletion strains, locus YMR307W, strain GAS1, stronger effect = lower value
[20] = S. cerevisiae deletion strains, locus YNL153C, strain GIM3, stronger effect = lower value
[21] = S. cerevisiae deletion strains, locus YNL298W, strain CLA4 (second series), stronger effect = lower value
[22] = S. cerevisiae deletion strains, locus YNL322C, strain KRE1, stronger effect = lower value
[23] = S. cerevisiae deletion strains, locus YNR030W, strain Alg12, stronger effect = lower value
[24] = S. cerevisiae deletion strains, locus YPL055C, strain LGE1, stronger effect = lower value
[25] = S. cerevisiae deletion strains, locus YPL241C, strain CIN2, stronger effect = lower value
[26] = S. cerevisiae deletion strains, locus YPR135W, strain CTF4, stronger effect = lower value

Measured: normalized growth

CSc1sc(-c2ccn[nH]2)c(-c2ccccc2)c1C#N
active: [4] 0.732 | [6] 0.827 | [14] 0.437 | S. cerevisiae deletion strains, locus YLR113W, strain HOG1, stronger effect = lower value 0.861 | [16] 0.789 | [19] 0.508 | [21] 0.735 | [23] 0.753 | [25] 0.758 | S. cerevisiae strains, strain wild type, stronger effect = lower value 0.911
0.599 (active) and 1.06 (inactive): [8]
inactive: S. cerevisiae deletion strains, locus YAR019C, strain CDC15, stronger effect = lower value 0.982 | S. cerevisiae deletion strains, locus YBL105C, strain PKC1, stronger effect = lower value 0.981 | S. cerevisiae deletion strains, locus YBR135W, strain CKS1, stronger effect = lower value 0.975 | S. cerevisiae deletion strains, locus YBR136W, strain MEC1, stronger effect = lower value 0.975 | S. cerevisiae deletion strains, locus YBR160W, strain CDC28, stronger effect = lower value 0.992 | [1] 0.941 | [2] 0.981 | S. cerevisiae deletion strains, locus YDL017W, strain CDC7, stronger effect = lower value 0.994 | S. cerevisiae deletion strains, locus YDL028C, strain MPS1, stronger effect = lower value 0.983 | [3] 0.968 and 0.962 | S. cerevisiae deletion strains, locus YDL108W, strain KIN28, stronger effect = lower value 0.977 | S. cerevisiae deletion strains, locus YDL132W, strain cdc53, stronger effect = lower value 0.972 | S. cerevisiae deletion strains, locus YDL214C, strain PRR2, stronger effect = lower value 0.997 | S. cerevisiae deletion strains, locus YDR052C, strain DBF4, stronger effect = lower value 0.989 | S. cerevisiae deletion strains, locus YDR054C, strain cdc34, stronger effect = lower value 0.988 | [5] 0.974 | S. cerevisiae deletion strains, locus YDR226W, strain ADK1, stronger effect = lower value 0.976 | S. cerevisiae deletion strains, locus YDR477W, strain SNF1, stronger effect = lower value 0.984 | S. cerevisiae deletion strains, locus YER123W, strain YCK3, stronger effect = lower value 0.976 | S. cerevisiae deletion strains, locus YER133W, strain GLC7, stronger effect = lower value 0.987 | S. cerevisiae deletion strains, locus YFL009W, strain cdc4, stronger effect = lower value 0.97 | S. cerevisiae deletion strains, locus YFL029C, strain CAK1, stronger effect = lower value 0.975 | S. cerevisiae deletion strains, locus YFR003C, strain YPI1, stronger effect = lower value 0.976 | S. cerevisiae deletion strains, locus YFR019W, strain FAB1, stronger effect = lower value 0.973 | S. cerevisiae deletion strains, locus YFR028C, strain CDC14, stronger effect = lower value 0.974 | S. cerevisiae deletion strains, locus YGR040W, strain KSS1, stronger effect = lower value 0.998 | S. cerevisiae deletion strains, locus YGR052W, strain FMP48, stronger effect = lower value 0.998 | [7] 0.941 | S. cerevisiae deletion strains, locus YGR092W, strain DBF2, stronger effect = lower value 1 | S. cerevisiae deletion strains, locus YHR079C, strain IRE1, stronger effect = lower value 1.09 | S. cerevisiae deletion strains, locus YHR082C, strain KSP1, stronger effect = lower value 1.03 | [9] 0.914 | S. cerevisiae deletion strains, locus YHR205W, strain SCH9, stronger effect = lower value 0.997 | S. cerevisiae deletion strains, locus YIL147C, strain SLN1, stronger effect = lower value 0.979 | S. cerevisiae deletion strains, locus YJL095W, strain BCK1, stronger effect = lower value 0.974 | S. cerevisiae deletion strains, locus YJL128C, strain PBS2, stronger effect = lower value 0.957 | S. cerevisiae deletion strains, locus YJL157C, strain FAR1, stronger effect = lower value 0.986 | S. cerevisiae deletion strains, locus YJR016C, strain ILV3, stronger effect = lower value 0.978 | [10] 0.969 | S. cerevisiae deletion strains, locus YJR066W, strain TOR1 (second series), stronger effect = lower value 0.92 | S. cerevisiae deletion strains, locus YJR066W, strain TOR1, stronger effect = lower value 1.04 | [11] 0.944 | S. cerevisiae deletion strains, locus YKL048C, strain ELM1, stronger effect = lower value 0.984 | S. cerevisiae deletion strains, locus YKL067W, strain YNK1, stronger effect = lower value 0.992 | S. cerevisiae deletion strains, locus YKL101W, strain HSL1, stronger effect = lower value 0.976 | S. cerevisiae deletion strains, locus YKL193C, strain SDS22, stronger effect = lower value 0.983 | S. cerevisiae deletion strains, locus YKL203C, strain TOR2, stronger effect = lower value 1.04 | [12] 0.846 | [13] 0.975 | S. cerevisiae deletion strains, locus YLR133W, strain CKI1, stronger effect = lower value 0.968 | [15] 0.991 | S. cerevisiae deletion strains, locus YLR403W, strain SFP1, stronger effect = lower value 0.982 | S. cerevisiae deletion strains, locus YML070W, strain DAK1, stronger effect = lower value 0.984 | S. cerevisiae deletion strains, locus YMR001C, strain CDC5, stronger effect = lower value 0.993 | S. cerevisiae deletion strains, locus YMR205C, strain PFK2 (second series), stronger effect = lower value 0.97 | [17] 0.955 | [18] 0.939 | S. cerevisiae deletion strains, locus YMR277W, strain FCP1, stronger effect = lower value 0.984 | S. cerevisiae deletion strains, locus YNL006W, strain LST8, stronger effect = lower value 1 | S. cerevisiae deletion strains, locus YNL020C, strain ARK1, stronger effect = lower value 0.996 | [20] 0.979 | S. cerevisiae deletion strains, locus YNL161W, strain CBK1, stronger effect = lower value 0.991 | S. cerevisiae deletion strains, locus YNL183C, strain NPR1, stronger effect = lower value 1 | S. cerevisiae deletion strains, locus YNL207W, strain RIO2, stronger effect = lower value 0.96 | S. cerevisiae deletion strains, locus YNL222W, strain SSU72, stronger effect = lower value 0.977 | S. cerevisiae deletion strains, locus YNL307C, strain MCK1 (second series), stronger effect = lower value 1.01 | [22] 0.965 | S. cerevisiae deletion strains, locus YOL078W, strain AVO1, stronger effect = lower value 0.981 | S. cerevisiae deletion strains, locus YOL136C, strain PFK27, stronger effect = lower value 0.956 | S. cerevisiae deletion strains, locus YOR061W, strain CKA2, stronger effect = lower value 0.986 | S. cerevisiae deletion strains, locus YOR119C, strain RIO1, stronger effect = lower value 1.02 | S. cerevisiae deletion strains, locus YOR231W, strain MKK1, stronger effect = lower value 0.965 | S. cerevisiae deletion strains, locus YOR329C, strain SCD5, stronger effect = lower value 0.995 | S. cerevisiae deletion strains, locus YPL031C, strain PHO85, stronger effect = lower value 0.989 | [24] 0.875 | S. cerevisiae deletion strains, locus YPL153C, strain RAD53, stronger effect = lower value 0.971 | S. cerevisiae deletion strains, locus YPL204W, strain HRR25, stronger effect = lower value 0.958 | S. cerevisiae deletion strains, locus YPL209C, strain IPL1, stronger effect = lower value 0.978 | S. cerevisiae deletion strains, locus YPL256C, strain CLN2, stronger effect = lower value 1.04 | S. cerevisiae deletion strains, locus YPR025C, strain CCL1, stronger effect = lower value 0.989 | S. cerevisiae deletion strains, locus YPR106W, strain ISR1, stronger effect = lower value 0.986 | S. cerevisiae deletion strains, locus YPR111W, strain DBF20, stronger effect = lower value 0.954 | [26] 0.69 | S. cerevisiae deletion strains, strain NNK1, stronger effect = lower value 0.966 | S. cerevisiae deletion strains, strain TSCII, stronger effect = lower value 0.984

COc1ccc(-c2c(C(=O)O)sc(SC)c2C#N)cc1
inactive: S. cerevisiae deletion strains, locus YAL013W, strain DEP1, stronger effect = lower value 0.996 | [1] 0.998 | [2] 0.989 | [3] 1.01 | [4] 1.01 | [5] 1.07 | [6] 1.01 | [7] 1.01 | S. cerevisiae deletion strains, locus YGR229C, strain SMI1, stronger effect = lower value 1 | [8] 1.01 | [9] 0.997 | [10] 0.981 | [11] 1.01 | S. cerevisiae deletion strains, locus YKL190W, strain CNB1, stronger effect = lower value 1.01 | [12] 1.03 | [13] 0.994 | [14] 1.05 | [15] 1.04 | [16] 1.02 | [17] 1 | [18] 1.04 | [19] 1.06 | [20] 0.992 | [21] 1 | [22] 1 | [23] 1.01 | [24] 1.1 | [25] 1.01 | [26] 0.964
